# Bioassay records: PubChem BioAssay, National Center for Advancing Translational Sciences (NCATS)
# The list is not random: actives were taken first. Their share in the collection is about 4.8%.
# ATXN2 expr inh – reduces ATXN2 reporter expression in HEK-293 cells; HEK-293 ATXN2-luciferase reporter, luminescence, 24 h; 360,000 tested, 0.72% active; Potency, µM (series often up to 57 µM), for the others: at the highest dose activity change, negative = inhibition, actives largely listed as inhibitors; also: potency is read from the fitted curve at half-maximal effect; % is scaled to controls: 0 for no effect and ±100 for the full control effect; nearly all actives have a fitted effect of over 55% in size
#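 qHTS (up to 57 uM final) was run with 24 h compound exposure of reporter cells at 37 °C. Each well was multiplexed: SteadyGlo luminescence measured ATXN2-luciferase expression after a fluorogenic Gly-Phe-AFC viability readout (25 uM final).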
# ATXN viability – reduces viability in counter-screen for ATXN expression inhibitors; S2 cells (HEK-293 line with an ATXN2-luciferase reporter) viability, CellTiter-Fluor protease fluorescence, 24 h; Potency, µM (top dose mostly 56.7 µM), hits mostly cytotoxic; 400,000 tested, 0.49% active; AID 651635; also: potency is read from the fitted curve at half-maximal effect; nearly all actives have a fitted effect of over 40% in size
# USP1-UAF1 inh – blocks the human USP1/UAF1 deubiquitinase complex | O94782 | recombinant USP1/UAF1, Ub-Rhodamine cleavage fluorescence | AID 743255 | 390,000 tested, 0.23% active | Potency, µM (titrated, usually from 57.1 µM), for the others: at the top dose activity change, negative = inhibition, usual class: inhibitors; also: potency is read from the fitted curve at half-maximal effect; % is scaled to controls: 0 for no effect and ±100 for the full control effect; nearly all actives have a fitted effect of over 60% in size
#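 Step one: compound is pinned into 1nM USP1/UAF1 in HEPES pH 7.8 buffer with TCEP. Step two: 15 min room-temperature incubation. Step three: Ub-Rho (150nM final) starts cleavage, tracked by fluorescence over six one-minute reads.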
# IL1B secr inh – inflammasome signaling inhibition, IL-1 beta readout; THP-1 LPS/ATP IL-1B secretion, AlphaLISA, 16 h; active compounds read low; activity change, % at 57.5 µM; 360,000 tested, 4.7% active; in the data active = activity change below about -50%; inconclusive = mostly about -30% to -49%; also: % is scaled to controls: 0 for no effect and ±100 for the full control effect
#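 THP-1 cells pretreated 1 hr with compounds (up to 57.5 uM final), then stimulated with LPS (250 ng/mL final) plus ATP (1.25 mM final); secreted IL-1B measured by AlphaLISA after 16 hr, decreased signal indicating inhibition.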
# USP2a inh – blocks human ubiquitin-specific protease USP2a. O75604. USP2 core, Ub-CHOP2 coupled fluorogenic reporter, 485/531. Potency, µM (highest dose often 38.3 µM), for the others: top-dose activity change, negative = inhibition, hits mostly inhibitors. 330,000 tested, 0.01% active. AID 463254;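 also: potency is read from the fitted curve at half-maximal effect; plate controls were DMSO wells for no effect and full inhibition by NEM control for full effect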
# Target sequence (O75604 whole entry, looked up): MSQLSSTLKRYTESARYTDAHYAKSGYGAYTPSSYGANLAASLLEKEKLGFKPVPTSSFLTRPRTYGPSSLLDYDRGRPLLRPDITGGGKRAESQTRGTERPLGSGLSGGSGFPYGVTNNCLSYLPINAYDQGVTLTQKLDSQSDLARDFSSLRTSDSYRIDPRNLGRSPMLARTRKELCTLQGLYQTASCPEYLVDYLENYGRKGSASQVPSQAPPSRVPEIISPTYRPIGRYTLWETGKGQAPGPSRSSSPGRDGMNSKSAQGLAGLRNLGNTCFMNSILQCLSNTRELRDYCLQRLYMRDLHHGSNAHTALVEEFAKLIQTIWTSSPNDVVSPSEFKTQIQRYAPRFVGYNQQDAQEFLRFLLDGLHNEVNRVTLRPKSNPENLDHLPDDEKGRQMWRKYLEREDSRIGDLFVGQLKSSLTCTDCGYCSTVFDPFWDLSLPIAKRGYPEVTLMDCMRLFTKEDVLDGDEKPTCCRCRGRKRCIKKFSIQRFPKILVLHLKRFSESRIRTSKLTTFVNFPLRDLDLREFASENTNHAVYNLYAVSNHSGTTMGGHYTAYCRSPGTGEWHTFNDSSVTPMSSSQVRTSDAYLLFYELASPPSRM
#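 Deubiquitinase activity read as fluorescence (485/531 nm) after Ub-CHOP2 cleavage activates the enterokinase reporter on its substrate; USP2 core 10nM, Ub-CHOP2 and substrate 25nM each, 30min compound preincubation then 60min RT; data normalized to NEM, curves fitted.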
# An asterisk follows results filed as active; i = inactive; ? = inconclusive; / = no result given; [ ] = dose if it differs, or a comment. Unless noted, calls follow the shape of the dose curve; as a rule, active = well fitted curve in the direction sought with a large enough effect; inconclusive = small, poorly fitted or top-dose-only effect, or another doubt; inactive = no such curve, though single readings can be large; an effect the other way counts as inactive or inconclusive.
SMILES,ATXN2 expr inh,ATXN viability,USP1-UAF1 inh,IL1B secr inh,USP2a inh
O=C(NCCc1csc(-c2ccc(C(F)(F)F)cc2)n1)c1ccc(F)c(F)c1,20µM*,?,-15%,/,/
CC(C)OCCCN1CC(=O)N2C(c3ccccc3)c3[nH]c4ccccc4c3C[C@H]2C1=O (stereo not given in full),-26%,i,-24%,-62*,-4%
CCOC(=O)c1c(-c2ccccc2)oc2ccc(O)c(CN(C)C)c12,-22%,?,-10%,?,-2%
CCc1nc2cc(C(=O)N(C)C3CCOC3)cc(NC(=O)c3ccccc3OC)c2n1C (stereo not given),/,i,/,/,/
Cc1cccc(CS(=O)(=O)c2nnc([C@H](Cc3ccccc3)NC(=O)OC(C)(C)C)o2)c1,7.9µM*,8.9µM*,-4%,?,3%
Nc1nc(Nc2ccccc2)nc(NC2CCCCC2)c1[N+](=O)[O-],?,i,-19%,-88*,0%
COc1cc(C2CC(=O)c3c([nH]c(C(=O)OCCOC(C)C)c3C)C2)cc(OC)c1OC (stereo not given),32µM*,?,-6%,-5,-1%
CCCc1nc(SCC(=O)NC2CCCC2)c2ccccc2n1,15%,i,-3%,-58*,3%
COc1cc(Nc2ncc3c(n2)-c2ccc(Cl)cc2C(c2c(F)cccc2OC)=NC3)ccc1C(=O)O,1%,/,/,/,/
COc1cc(/C=C2\C(=O)ON=C2c2ccccc2)cc(Br)c1O,-22%,i,?,-29,4%
Cc1c(C(=O)NCC2COCCO2)cnn1-c1nccc(-c2cccs2)n1 (stereo not given),/,i,/,/,/
CC(NC(=O)COC(=O)C1CCN(c2ccc(C(F)(F)F)cn2)CC1)c1ccc(F)cc1 (stereo not given),/,i,-17%,-11,-6%
O=C(Nc1ccnn1C1CCN(C/C=C/c2ccccc2)CC1)c1ccccc1,2%,i,-1%,?,0%
COc1cn(-c2ccccc2)nc1C(=O)Nc1ccc(C)cc1Cl,16%,i,-24%,-13,0%
O=S(=O)(c1ccc(Cl)cc1)c1cnc2ccccc2n1,21%,?,-18%,-99*,-2%
CCOC1=C2CN(S(=O)(=O)c3ccc(C)cc3)[C@H](c3ccccc3)C[C@@H]2N(S(=O)(=O)c2ccc(Br)cc2)[C@H](c2ccccc2)C1,-23%,i,/,-14,/
C[C@H](CO)N1C[C@H](C)[C@@H](CN(C)Cc2ccc(Cl)c(Cl)c2)Oc2c(NC(=O)C3CC3)cccc2C1=O,?,/,-17%,-84*,2%
CC(=O)Nc1nc(C)c(-c2csc(Nc3cccc(C(C)=O)c3)n2)s1,/,?,-27%,-79*,-1%
C[C@H](c1ccccc1)N1C[C@H](COCc2ccccc2)Oc2cc(N3CC[C@@H](N(C)C)C3)ccc2S1(=O)=O,3%,i,/,47,/
CS(=O)(=O)c1ccc(N)c(SSc2cc(S(C)(=O)=O)ccc2N)c1,7%,i,-11%,-95*,2%
Cc1ccc2ncc3c(-c4ccc(F)cc4)nn(-c4cccc(F)c4)c3c2c1,-7%,i,-4%,/,/
O=C(Nc1cccc(Cl)c1)Nc1cccc(Cl)c1,5%,i,-14%,-21,4%
CC(C)(C)NC(=O)CSc1nnc(-c2ccccc2)c(-c2ccccc2)n1,/,?,-17%,-84*,1%
O=C(COCc1cc(-c2ccco2)on1)Nc1cccc(O)c1,/,/,7%,/,/
CCCc1nc2ccc(C)cn2c1Cc1ccccc1,0%,/,/,33,/
SMILES,ATXN2 expr inh,ATXN viability,USP1-UAF1 inh,IL1B secr inh,USP2a inh
COc1ccc(N(C(=O)c2ccco2)C(C(=O)NC2CCCCC2)c2cccs2)cc1OC (stereo not given),1%,?,-14%,6,4%
CCc1nc2c(OCCOc3ccc(F)cc3)cccn2c1N(C=O)Cc1ccccc1,0%,i,/,-59*,/
C=CCc1ccc(OCCCNCc2ccccc2)c(OC)c1,/,?,-21%,?,1%
Cc1ccc(C(C2=C(O)CC(C)(C)CC2=O)C2C(=O)CC(C)(C)CC2=O)s1 (stereo not given),1%,i,-13%,-17,-1%
COc1cc(NC(=O)c2ccc(-c3cn[nH]c3)c3ccoc23)cc(OC)c1OC,-20%,?,/,-74*,/
COc1ccc(-c2[nH]c(-c3ccc4c(c3)OCO4)nc2-c2ccccc2)cc1,?,/,?,-64*,-3%
CCOC(=O)N1C(=O)[C@](c2ccc(Cl)cc2)(C(C)C)N1C(=O)OCC,?,?,?,-98*,4%
O=[N+]([O-])c1ccc(N2CCN(c3ccccc3O)CC2)cc1,14%,i,-27%,-76*,2%
COc1ccccc1-n1cc(CN2CCOc3ccc(CN4C[C@@H](C)O[C@@H](C)C4)cc3C2)cn1,/,i,/,/,/
C#C[C@]1(O)CC[C@@H]2[C@H]3CCC4=Cc5oncc5C[C@]4(C)[C@@H]3CC[C@@]21C,/,i,/,/,/
O=C(COC(=O)c1cccc2c1C(=O)c1ccccc1C2=O)NC1CCCCC1,-27%,i,-22%,-132*,2%
Cc1ccccc1S(=O)(=O)NC(=O)C1(C)CCN1C(=O)Cc1cc(F)ccc1F (stereo not given),11%,i,/,10,/
OCCNc1nc(Nc2cccc(O)c2)nc2ccccc12,-38%,i,-14%,-105*,8%
C[C@@H]1C(c2cccc(Cl)c2)=NN(c2ccc(Br)cc2)[C@H]1C(=O)N1CCOC1=O,-17%,/,-40%,-51*,-6%
COc1ccc(OCC(=O)Nc2ccc3c(c2)nc(CCN2CCN(c4ccccn4)CC2)n3C)cc1,/,?,-21%,56,/
COc1ccc(C2=NN(C(=O)c3cccs3)C(c3ccccc3O)C2)cc1 (stereo not given),/,?,-8%,-59*,2%
O=S1(=O)N=C(c2ccccc2)C=C(c2ccccc2)N1,2%,i,-19%,17,6%
COc1ccc(-c2ccc(C(=O)NCc3ccco3)c3occc23)c(C)c1,-8%,i,/,-53*,/
O=C1N/C(=C/c2ccc(N3CCOCC3)o2)C(=O)N1c1ccccc1,?,?,-11%,-104*,-1%
CC1(Cc2ccc(OC(F)(F)F)cc2)C(=O)Nc2ccc(S(=O)(=O)NC3CCCCC3)cc21 (stereo not given),?,?,/,-72*,/
O=c1[nH]nnc2c1ncn2C1OC(CO)C(O)C1O (stereo not given),-22%,?,/,7,/
O=C(Nc1ccccc1C(=O)NCc1ccco1)Nc1cccc2ccccc12,/,?,-18%,?,2%
CCc1nc2c(OCC3CCCCC3)cccn2c1N(C)C(=O)c1ccc(C)cc1,-6%,28µM*,/,-14,/
Oc1ccc(-c2nc3ccccc3nc2-c2ccccc2)cc1,12%,i,-14%,-65*,-2%
Cc1ccc(NC(=S)N(CCCN(C)C)Cc2cc3cc4c(cc3[nH]c2=O)OCO4)cc1,-3%,i,-18%,-2,5%
Cc1oc(-c2ccc(C(=O)NCc3ccc(F)cc3)cc2)nc1CS(=O)c1ccccc1 (stereo not given),?,?,-3%,/,/
